From PubChem BioAssay (NCI)
Compounds without any hit were thinned out: in the full panel of roughly 83,000, 20% have a hit.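 How to read the values: 0–100, growth inhibition (40 = 60% inhibited); 0, no net growth; -100 to 0, cell death (-40 = 40% of starting cells died; -100 = all dead).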 Active and inactive are the calls of the source. How the source made its calls: active means growth percent below 10; inactive means the rest.

Each compound was assayed on HL-60(TB) leukemia (assay: NCI-60 one-dose screen, 48 h (100 = growth as untreated, 0 = no growth, -100 = all killed)). Details: 10 µM unless noted.

| Structure (SMILES) | growth |
| --- | --- |
| COC12CC(=O)C(C(C)=O)=C(O)C1(C)c1c(O)c(C)c(O)c(C(C)=O)c1O2 (configuration not stated) | 61.7% (inactive) |
| COc1ccc(-c2cn(-c3cccc(C(=O)/C=C/c4cc(OC)c(OC)c(OC)c4)c3)c(=O)[nH]2)cc1 | 5.72% (active) |
| CCC(=O)c1c(C)[nH]c(C)c1C | 92.8% (inactive) |
| CCOC(=O)c1c[nH][nH]c1=O | 110% (inactive) |
| Nc1c(C(=O)Nc2ccccc2)sc2nc3c(cc12)CN(Cc1ccccc1)CC3 | 83% (inactive) |
| CCOC(=O)C1=CCC(n2cc(C)c(=O)[nH]c2=O)O1 (configuration not stated) | 89.8% (inactive) |
| COc1ccc(/C=N/Nc2cc(=O)[nH]c3ccc(C)cc23)cc1 | 94.2% (inactive) |
| O=C(c1ccc(-c2ccccc2)cc1)c1ccc([N+](=O)[O-])cc1 | 129% (inactive) |
| O=CN(SSN(C=O)C1CCCCC1)C1CCCCC1 | 77.2% (inactive) |
| CN1C(=O)/C(=C/c2ccc(C(=O)Nc3ncc(Cc4cc(Cl)ccc4Cl)s3)cc2)SC1=S | 91% (inactive) |
| CCCCCN1C=C/C(=C\C(=O)N(C)c2ccc(OC(F)(F)F)cc2)c2ccccc21 | 111% (inactive) |
| COc1cc(-c2cn(-c3ccc(Cl)c(Cl)c3)c(=O)[nH]2)cc(OC)c1OC | 88.1% (inactive) |
| CCN(CC)CCOc1ccc(/C(=C(\C)c2ccc(F)c(OC)c2)c2ccc(Cl)cc2)cc1 | -27.9% (active) |
| COc1ccc(-c2nc(SC)nc(N3CCOCC3)c2C#N)cc1 | 94% (inactive) |
| COc1cc(OC)cc(-c2ccc(-c3ccc(C(=N)N)o3)o2)c1 | 4.66% (active) |
| O=C(Cn1c2ccccc2c2ccncc21)N/N=C\c1ccc2ccccc2c1 | 40.5% (inactive) |
| C=C1C(=O)O[C@H]2[C@H]1CC/C(CNC(=O)/C=C/c1cccc(OC)c1)=C\CC[C@@]1(C)O[C@@H]21 | -35.4% (active) |
| Clc1ccc(-c2nnc(-c3cccc4ccccc34)o2)cc1 | 112% (inactive) |
| CC(C)C[C@@H](NC(=O)[C@@H](Cc1ccccc1)NC(=O)c1cnccn1)B1O[C@H]2[C@H](O)[C@@H](C(=O)NCCCC[C@@H]3NC(=O)[C@@H](Cc4ccccc4)NC(=O)[C@H](CC(=O)O)NC(=O)CNC(=O)[C@H](CCCN=C(N)N)NC3=O)O[C@@H](CN)[C@H]2O1 | -1.86% (active) |

| Structure (SMILES) | growth |
| --- | --- |
| c1nc(N2CCOCC2)c2[nH]ccc2n1 | 90.2% (inactive) |
| C/C=C(\C)C(=O)N[C@H]1[C@@H](OC(C)=O)C[C@]2(C)C3CC[C@@]4(C)C(CC[C@@H]4C(C)N(C)C)C3CCC2[C@H]1O (some centres not stated) | 70.5% (inactive) |
| CC(C)CCSc1nc(Nc2ccccc2)c(C#N)c(-c2ccc(F)cc2)n1 | 59.6% (inactive) |
| O=[N+]([O-])c1cccc(C2c3ccccc3Oc3ccccc32)c1 | 99% (inactive) |
| COc1ccc(-c2n[nH]nc2-c2cc3ccccc3s2)cc1O | 2.49% (active) |
| CN1CCN(c2ccc(NC(=O)c3cncnc3Nc3ccc4c(ccn4Cc4cccc(F)c4)c3)cc2)CC1 | -54.3% (active) |
| NC(=NC1C2CC3CC(C2)CC1C3)Nc1ccc(I)cc1 (configuration not stated) | 101% (inactive) |
| O=C(CCl)Nc1ccc(Cc2ccc(NC(=O)CCl)cc2)cc1 | -18.3% (active) |
| COc1cc(-c2ncn(/C=C\c3nnco3)n2)cc(C(F)(F)F)c1 | 11.2% (inactive) |
| COc1cccc(-c2nn(C(C)(C)C)cc2-c2ccnc(NCCCNS(=O)(=O)c3ccc(C)cc3)c2)c1 | 105% (inactive) |
| O=C(O)c1cc2cc(OCc3ccccc3)ccc2[nH]1 | 112% (inactive) |
| CC(=O)Oc1ccc(C2OC(c3ccc4ccccc4c3OC(C)=O)=NN2C(C)=O)c(OC(C)=O)c1 (configuration not stated) | -30.7% (active) |
| CCOc1cccc(/C=N/NC(=O)c2ccc(Nc3ccnc(C(F)(F)F)c3)cc2)c1O | 37.7% (inactive) |
| O=C(Nc1ccccc1)c1ccco1 | 95.7% (inactive) |
| C=C(C)[C@@H]1CC[C@]2(C(=O)O)CC[C@]3(C)[C@H](CC[C@@H]4[C@@]5(C)C[C@@H](CC#Cc6ccc(Br)cc6)C(=O)C(C)(C)[C@@H]5CC[C@]43C)[C@@H]12 | 47.7% (inactive) |
| COc1ccc2cc(C(C)C(=O)Nc3ccc(-c4n[nH]c(=S)n4C4CCCCC4)cc3)ccc2c1 (configuration not stated) | 73.6% (inactive) |
| N#CC1=C(N)Oc2ccc3ccccc3c2C1c1ccc([N+](=O)[O-])cc1 (configuration not stated) | 39.8% (inactive) |
| COc1cc(/C=N/NC(=O)Cn2c(C(C)C)nc3ccccc32)ccc1O | 85.2% (inactive) |
